In publication PMC4336329 (PLoS ONE, 2015):
About 14,000 (4.5%) of roughly 310,000 compounds showed an effect of 50% or more. Effects have a minus sign here. This is one part of a sample in which strong results are shown more often than they occur.

These compounds were tested against human ether-à-go-go-related gene (hERG) potassium channel (human, UniProt Q12809) (assay: primary screen, population patch clamp on CHO cells stably expressing hERG; higher = less effect of the substance).
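Further: peak tail current of the secondary pulse compared with the same well before compound.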

human ether-à-go-go-related gene (hERG) potassium channel, sequence (Q12809 whole entry, looked up): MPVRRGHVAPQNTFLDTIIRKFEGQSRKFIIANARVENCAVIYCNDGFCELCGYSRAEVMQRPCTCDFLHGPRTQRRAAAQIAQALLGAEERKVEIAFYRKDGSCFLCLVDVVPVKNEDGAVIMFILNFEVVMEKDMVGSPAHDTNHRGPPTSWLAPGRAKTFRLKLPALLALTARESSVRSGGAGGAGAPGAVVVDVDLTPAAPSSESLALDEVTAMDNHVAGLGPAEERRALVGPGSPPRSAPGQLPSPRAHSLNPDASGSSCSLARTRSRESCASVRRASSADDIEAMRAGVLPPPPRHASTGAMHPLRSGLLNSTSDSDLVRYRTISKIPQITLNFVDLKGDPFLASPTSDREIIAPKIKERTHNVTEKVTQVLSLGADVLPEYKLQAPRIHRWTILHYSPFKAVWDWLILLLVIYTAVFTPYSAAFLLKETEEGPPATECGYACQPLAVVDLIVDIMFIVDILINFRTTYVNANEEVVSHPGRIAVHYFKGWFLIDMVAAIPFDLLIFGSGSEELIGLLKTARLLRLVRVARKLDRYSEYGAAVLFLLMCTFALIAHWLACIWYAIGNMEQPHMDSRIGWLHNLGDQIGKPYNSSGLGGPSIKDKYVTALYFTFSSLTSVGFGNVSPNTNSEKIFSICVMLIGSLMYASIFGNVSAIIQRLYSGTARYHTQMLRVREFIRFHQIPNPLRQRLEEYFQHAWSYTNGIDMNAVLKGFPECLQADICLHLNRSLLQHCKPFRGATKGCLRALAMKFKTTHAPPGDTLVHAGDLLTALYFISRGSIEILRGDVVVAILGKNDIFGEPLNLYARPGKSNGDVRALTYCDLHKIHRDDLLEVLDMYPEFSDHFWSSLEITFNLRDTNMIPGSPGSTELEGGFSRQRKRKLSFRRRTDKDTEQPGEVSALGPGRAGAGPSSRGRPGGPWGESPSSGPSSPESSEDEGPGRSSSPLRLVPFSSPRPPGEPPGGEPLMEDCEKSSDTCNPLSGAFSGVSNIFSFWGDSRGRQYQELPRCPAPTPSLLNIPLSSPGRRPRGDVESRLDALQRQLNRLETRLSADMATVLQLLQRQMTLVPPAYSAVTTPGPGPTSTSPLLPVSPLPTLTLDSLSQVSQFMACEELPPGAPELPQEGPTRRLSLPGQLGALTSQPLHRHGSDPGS

Compound	hERG current change (%, negative = inhibition) at 10uM [%]
COc1cccc(CC(=O)NCC2(N3CCCCC3)CCCCC2)c1	25
COc1ccc(CCNC(=O)NC2CCCCC2)cc1	0.125
O=C(CSc1c2c(nc3cc(Cl)ccc13)CCCC2)NCCN1CCOCC1	3.58
Cc1ccccc1OCC(O)Cn1c(NCc2ccco2)nc2c1c(=O)n(C)c(=O)n2C (centres unmarked)	-52.1
CCCNC(=O)CS(=O)Cc1nc(-c2ccccc2C)oc1C (centres unmarked)	6.71
Cc1ccc(/C=N/Nc2ccc(Cl)c(C(=O)O)c2)s1	10
Fc1ccccc1-c1nc(NCc2ccco2)c2ccccc2n1	-2.1
Cn1nc(OCCOc2ccccc2)ccc1=O	-4.45
CC(C)(C)NCc1cc(Cl)ccc1OCc1cccs1.Cl	-32.5
CCOC(=O)c1c(CN2CCCCC2)oc2ccc(O)cc12.Cl	-54.3
COc1ccccc1NC(=O)N1CCC(C(=O)c2ccc(F)cc2)CC1	0.487
CCc1ccc(NC(=O)CCS(=O)(=O)c2ccc(Cl)cc2)cc1	6.96
CCCc1cc(=O)[nH]c(SCC(=O)Nc2nc3ccc(OCC)cc3s2)n1	22.8
CN(C)C=O.Cc1ccc(S(=O)(=O)N(C)C)cc1NC(=S)Nc1ccc2[nH]c(=O)[nH]c2c1	76.2
O=C(O)c1cc2ccc3ccccc3c2[nH]1	1.56
Cc1c(Cc2ccccc2)c(=O)oc2c(C)c(OCc3nn[nH]n3)ccc12	11.3
CN(CC(=O)NCC1CCCCC1)CC(=O)Nc1ccccc1Br	-21.2
C=C(C)C1Cc2nc(N)nc(C)c2C1 (centres unmarked)	10.8
COc1cc(OC)cc(C(=O)N2CCCC(c3nc(-c4ccc(C)o4)no3)C2)c1 (centres unmarked)	-9.35
CC(CCc1ccccc1)NC(=O)C1CCCN(c2nnc(-n3cccc3)s2)C1 (centres unmarked)	-11.2
CCN(CC)CCn1c2c(c(SCC(=O)NCc3ccccc3)nc1=O)CCCC2	-31.4
CCc1ccc(CNc2ccc3c(c2)ncn3CC)cc1	-19.7
CC(NC(=O)c1ccco1)C1CCCO1 (centres unmarked)	-12.7
O=C(Oc1ccc(N2C(=O)C3C4CCC(C4)C3C2=O)cc1)c1ccco1 (centres unmarked)	13.2

Compound	hERG current change (%, negative = inhibition) at 10uM [%]
CN(C)CCN(C(=O)c1ccc2c(c1)OCCO2)c1nc2c(Cl)cccc2s1.Cl	-59.3
COCCCNC(=O)CCc1nc2cccnc2n1Cc1ccc(OC)cc1	10.8
CCc1ccc(C(=O)CC2(O)C(=O)N(CN3CCOCC3)c3ccccc32)cc1 (centres unmarked)	7.69
Cc1cc(C)cc(N(C(C)C(=O)N2CCCCC2)S(C)(=O)=O)c1 (centres unmarked)	4.06
COc1ccc([N+](=O)[O-])cc1N(CC(O)CN1CCCCC1)S(=O)(=O)c1ccc(C)cc1 (centres unmarked)	-42.7
COc1ccc(/C=C/CN2CCCC(C(=O)c3cc(F)ccc3F)C2)cc1 (centres unmarked)	-76.4
COC(=O)c1ccccc1NC(=O)CN1CCN(Cc2ccccc2)CC1	-74.5
O=C(CCCNC(=O)/C(=C/c1ccc(F)cc1)NC(=O)c1ccccc1)OCc1ccccc1	-64.3
COc1ccc(-n2c3c(cc(C(=O)NNc4ccccc4C)c2=O)C(=O)CC(C)(C)C3)cc1	17.7
Cc1nc([N+](=O)[O-])cn1CC(O)c1ccc(-c2ccccc2)cc1 (centres unmarked)	-44.3
CCN(CC)CCCNC(=O)c1cc(-c2ccccc2)c(N2CCCCC2)s1	-51.7
Cc1onc(-c2c(F)cccc2Cl)c1C(=O)N(C)C1CCCCC1	2.65
COCCCN1C(=O)c2ccc(C(=O)O)cc2C1=O	-0.568
Clc1ccc(-c2nc3nc4ccccc4nc3n2Cc2ccco2)cc1	-12.3
COc1ccc(CN2CCN(Cc3cc4ccccc4o3)CC2CCO)cc1C (centres unmarked)	-40.4
CC(C)CCNC(=O)CN(C(=O)CCC(=O)Nc1nccs1)c1ccc2c(c1)OCCO2	-4.45
O=C(CN1CCN(S(=O)(=O)c2ccccc2[N+](=O)[O-])CC1)Nc1ccc(N2CCOCC2)cc1	-12.9
CN(CCc1ccccn1)C1CCCN(S(=O)(=O)c2ccc(F)c(Cl)c2)C1 (centres unmarked)	-48
O=C(Nc1ccccc1C(=O)NCCCN1CCOCC1)c1ccc(Cl)cc1	-15.5
Cc1cc(C)cc(CC2CC(=O)N(c3ccc([N+](=O)[O-])cc3)C2=O)c1 (centres unmarked)	9.78
CC(=O)c1ccc(OCCOc2ccc(C#N)cc2)cc1	-49.4
O=C(COc1ccc([N+](=O)[O-])cc1)Nc1ccc(S(=O)(=O)N2CCOCC2)cc1	-53.8
COc1ccc(-n2cc(CNC3CCN(C)CC3)c(-c3cccc(F)c3)n2)cc1	-77.5
